This test concerns the target alpha-glucosidase (Oryza sativa, rice) (UniProt Q653V4). Put plainly: Counterscreen for Glucocerebrosidase Inhibitors: qHTS Assay for Rice alpha-Glucosidase at pH 5.0 (AID 997). A digest of the protocol:
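Rice alpha-glucosidase (4 nM final) with 400 uM 4-methylumbelliferyl-alpha-D-glucopyranoside in citrate buffer pH 5.0, 20 min at room temperature, stopped at pH 10; fluorescence 365/440 nm, compounds 0.7 nM–77 uM, AC50 from Hill fits.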

Active and inactive are the calls of the source. The call rests on the fitted dose curve; in most records, active means well fitted curve in the direction sought with a large enough effect; inconclusive means small, poorly fitted or top-dose-only effect, or another doubt; inactive means no such curve, though single readings can be large or run the other way.

Consider `Oc1ccc(/C=C\c2cc(O)cc(O)c2)cc1`, for which the compound was classed as inactive.

Source of the values: PubChem BioAssay (NCATS).
